Measurements published in PubChem BioAssay AID504332 (National Center for Advancing Translational Sciences (NCATS), 2011).
Out of some 350,000 compounds screened, about 31,000 (8.9%) were called active. About 15% were inconclusive and are not listed. This is one part of a sample in which actives are shown more often than they occur. Values without a mark were called inactive. The call rests on the fitted dose curve; in most records, active means well fitted inhibition curve with a large enough effect; inconclusive means small, poorly fitted or top-dose-only effect; inactive means no such curve, though single readings can be large or run the other way.

molecular target: Histone-lysine N-methyltransferase EHMT2 (Homo sapiens) (UniProt Q96KQ7); assay: qHTS Assay for Inhibitors of Histone Lysine Methyltransferase G9a; settings: G9a H3K9 monomethylation, AlphaScreen, 2 h; series mostly up to 59 µM; activity, negative = inhibition: at the top concentration; further: nearly all actives have a fitted effect of over 75% in size
Method in brief: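 G9a (20 nM) was preincubated 15 min with compound, then reacted 2 h at room temperature with 500 nM biotin-H3K9 peptide and 20 µM SAM. Monomethyl-H3K9 detected by AlphaScreen using anti-H3K9me1 antibody.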
On the % scale 0 is the no-effect control and ±100 the full control effect; potency means the concentration at half of the fitted maximal effect.

Histone-lysine N-methyltransferase EHMT2 (Homo sapiens), sequence (Q96KQ7 913-1193 limits assumed): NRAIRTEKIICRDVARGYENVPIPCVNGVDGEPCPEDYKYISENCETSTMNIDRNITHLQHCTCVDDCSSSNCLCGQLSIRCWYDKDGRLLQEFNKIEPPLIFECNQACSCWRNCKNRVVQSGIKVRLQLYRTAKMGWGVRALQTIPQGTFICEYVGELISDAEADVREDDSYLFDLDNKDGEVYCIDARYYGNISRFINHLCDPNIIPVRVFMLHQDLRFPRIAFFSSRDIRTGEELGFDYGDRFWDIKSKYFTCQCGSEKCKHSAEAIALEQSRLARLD

Row | Structure (SMILES) | activity, negative = inhibition | Potency
1 | COc1cccc(CNCc2ccc3c(c2)OCO3)c1 |  | 22.4 µM (active)
2 | CCCCN=C1N/C(=C\c2ccco2)C(=O)N1c1ccccc1 |  | 44.7 µM (active)
3 | CCc1c(C)sc(NC(=O)c2cccs2)c1C(N)=O |  | 11.2 µM (active)
4 | O=C(CSC(=S)N1CCOCC1)c1ccccc1 |  | 7.08 µM (active)
5 | O=C(Nc1ccc2nc(SCCOc3ccccc3)sc2c1)c1ccco1 | 32.6% | 
6 | CCCCN(CC)C(=O)c1c[nH]c2ccc(S(=O)(=O)Nc3cccc(OC)c3)cc2c1=O | -23.6% | 
7 | Cc1noc(C)c1C(=O)NCC1COc2ccccc2O1 (stereo not drawn) | -3.43% [at 2.33 µM] | 
8 | COc1ccc(-c2nc(Cn3c(=O)cc(C)c4c(C)nn(-c5ccccc5)c43)c(C)o2)cc1OC | 6.04% | 
9 | COc1cccc(NC(=O)CCNS(=O)(=O)c2ccc3c(c2)oc(=O)n3C)c1 | 1.31% [at 0.0925 µM] | 
10 | O=S(=O)(c1ccc(SCc2ccc(Br)cc2)nc1)N1CCOCC1 | -2.71% [at 12.7 µM] | 
11 | CCc1nn(CC(=O)N2CCN(c3cccc(C(F)(F)F)c3)CC2)c(=O)c2cc3occc3n12 | 2.68% | 
12 | Cc1ccc(C2CCN(C(=O)c3cnn(-c4ccccc4Cl)c3C3CCN(C(=O)OC(C)(C)C)CC3)C2)cc1 (stereo not drawn) | -43.6% | 
13 | Cc1cc(C)cc(NC(=O)CN2C(=O)c3ccccc3C2=O)c1 | 30% [at 102 µM] | 
14 | O=C1CSC2(C(=O)N(Cc3ccccc3)c3ccccc32)N1c1cccc(F)c1 (stereo not drawn) | -26.1% | 
15 | O=C(CNC(=O)c1cccnc1)N/N=C/c1cccnc1 | -9.35% [at 102 µM] | 
16 | O=C(O)c1ccc(CSc2nc3cccnc3n2Cc2cccc(F)c2)cc1 | 6.5% | 
17 | CC(C)(C)c1ccc(SCCc2ccncc2)cc1 | 60.8% [at 102 µM] | 
18 | CCOc1ccccc1CNC(=O)c1ccc(-n2c(C)cc3c2CCC(C)C3)cc1 (stereo not drawn) | -15.9% | 
19 | CCOC(=O)C1CCCN(C(=O)c2ccc3c(c2)sc2nc(-c4ccc(CC)cc4)cn23)C1 (stereo not drawn) | -3.51% | 
20 | COc1cc(CNCCSc2nnnn2C)ccc1OCc1ccc(Cl)cc1Cl | -31.5% | 
21 | CCCn1c2ccccc2c2cnn(CC(=O)NCCCOC(C)C)c(=O)c21 | -12.1% | 
22 | Cc1cc(N2C(=O)C(=O)/C(=C(/O)c3ccc(Cl)cc3)C2c2cccc(Br)c2)no1 (stereo not drawn) | -2.11% | 
23 | CCOc1ccccc1C(=O)NCc1ccco1 |  | 44.7 µM (active)
24 | CCOc1ccc(NC(=O)CN(C)C(=O)c2cccc(S(=O)(=O)N3CCCC3)c2)cc1OCC | -27.5% [at 102 µM] | 
25 | Cc1cccc(NS(=O)(=O)c2cccc(C(=O)NNC(=O)c3ccccc3O)c2)c1 | 56.9% [at 12.7 µM] | 
26 | COC(=O)c1c(NC(=O)c2cccs2)sc2c1CCCC2 | -19.4% | 
27 | CC1CCCN(C(=O)CN2C(=O)c3ccccc3S2(=O)=O)C1 (stereo not drawn) | 6.05% [at 2.33 µM] | 
28 | Cc1[nH]c2ccc(S(N)(=O)=O)cc2c1C | -7.63% | 
